{"source": "PubChem BioAssay AID588458", "about": "(Sanford-Burnham Center for Chemical Genomics, 2011)", "note": "Among all 360,000 compounds or so, about 3,000 (0.83%) were called active. Shown is part of a subset that was picked to be rich in actives. Values without a mark were called inactive. Rule as the data show it: active = inhibition above about 50%; inactive = the rest."}
{"molecular_target": "DNA (cytosine-5)-methyltransferase 1 (Homo sapiens) (UniProt P26358)", "sequence (P26358 504-1616 limits assumed)": "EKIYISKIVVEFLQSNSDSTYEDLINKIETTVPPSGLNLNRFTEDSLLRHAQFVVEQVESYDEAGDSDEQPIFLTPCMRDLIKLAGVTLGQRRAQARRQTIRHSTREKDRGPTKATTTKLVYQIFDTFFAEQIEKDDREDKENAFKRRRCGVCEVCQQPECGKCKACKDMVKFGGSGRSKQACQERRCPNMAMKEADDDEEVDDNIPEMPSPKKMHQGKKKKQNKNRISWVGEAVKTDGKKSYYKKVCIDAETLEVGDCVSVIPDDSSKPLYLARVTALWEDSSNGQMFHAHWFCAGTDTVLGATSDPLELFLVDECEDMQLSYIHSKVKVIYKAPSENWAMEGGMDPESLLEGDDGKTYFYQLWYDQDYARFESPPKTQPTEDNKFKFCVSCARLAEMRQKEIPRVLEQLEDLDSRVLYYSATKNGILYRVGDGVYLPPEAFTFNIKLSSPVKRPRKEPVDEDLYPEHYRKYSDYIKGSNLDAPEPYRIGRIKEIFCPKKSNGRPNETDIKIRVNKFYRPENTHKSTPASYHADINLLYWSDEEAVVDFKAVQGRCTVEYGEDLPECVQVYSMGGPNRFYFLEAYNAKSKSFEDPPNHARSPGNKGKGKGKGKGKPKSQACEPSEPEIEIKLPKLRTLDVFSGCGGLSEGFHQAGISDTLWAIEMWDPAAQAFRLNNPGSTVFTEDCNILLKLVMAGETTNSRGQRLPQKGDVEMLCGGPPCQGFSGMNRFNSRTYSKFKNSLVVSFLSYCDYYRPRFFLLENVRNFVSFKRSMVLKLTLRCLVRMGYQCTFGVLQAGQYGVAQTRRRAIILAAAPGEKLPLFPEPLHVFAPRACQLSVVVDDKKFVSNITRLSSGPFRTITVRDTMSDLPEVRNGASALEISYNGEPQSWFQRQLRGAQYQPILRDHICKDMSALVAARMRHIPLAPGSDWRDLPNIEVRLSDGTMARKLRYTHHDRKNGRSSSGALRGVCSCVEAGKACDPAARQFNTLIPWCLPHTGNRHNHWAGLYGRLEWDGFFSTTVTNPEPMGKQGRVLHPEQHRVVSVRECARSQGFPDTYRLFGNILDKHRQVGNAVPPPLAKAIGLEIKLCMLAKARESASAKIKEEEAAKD", "assay": "human DNMT1 methyltransferase inhibitors, primary screen, biochemical, molecular beacon, fluorescence, HinP1I cleavage, uHTS (AID 588458)", "conditions": "at 10 µM, stronger effect = higher value"}
{"smiles": "CC(=O)[C@@]12O[C@@H]1C[C@H]1[C@@H]3CC[C@H]4C[C@@H](O)CC[C@]4(C)[C@H]3CC[C@@]12C", "inhibition (reported as % activation of signal)": "1%"}
{"smiles": "COc1ccc(-c2ccc3c(c2)[C@@H]2C[C@H](N(C)S(=O)(=O)c4ccccc4)[C@H]([C@H](C)O)C(=O)N2CC3)cc1", "inhibition (reported as % activation of signal)": "-4.42%"}
{"smiles": "NNc1cccc(C=Cc2ccccc2)cc1=O", "inhibition (reported as % activation of signal)": "75.5% (active)"}
{"smiles": "Cc1ccc(-n2c(=O)cc(N3CCN(Cc4ccccc4)CC3)[nH]c2=O)cc1", "inhibition (reported as % activation of signal)": "-5.41%"}
{"smiles": "COc1cc(CC(=O)N2CCC(n3nccc3NC(=O)C3CC3)CC2)cc(OC)c1OC", "inhibition (reported as % activation of signal)": "0.88%"}
{"smiles": "COc1cccc(C(=O)Nc2ccc(N3CCCC3)cc2)c1", "inhibition (reported as % activation of signal)": "91.3% (active)"}
{"smiles": "O=C(COC(=O)c1ccccc1)Nc1ccccc1Sc1ccccc1", "inhibition (reported as % activation of signal)": "0.84%"}
{"smiles": "COc1ccc(Cl)cc1NC(=O)COC(=O)c1ccc(Br)o1", "inhibition (reported as % activation of signal)": "-6%"}
{"smiles": "Cc1nnc(N/N=C/c2cccs2)[nH]c1=O", "inhibition (reported as % activation of signal)": "56% (active)"}
{"smiles": "OCCCC1CCCCN1Cc1nc(Cc2ccccc2Cl)no1", "note": "(configuration not stated)", "inhibition (reported as % activation of signal)": "0.35%"}
{"smiles": "COc1cc(/C(=C/c2ccccc2)c2ccccc2)c2c(c1)oc1ccccc12", "inhibition (reported as % activation of signal)": "10.2%"}
{"smiles": "N#Cc1cccc(NC(=O)COC(=O)c2ccccc2C(=O)c2ccc(Cl)c([N+](=O)[O-])c2)c1", "inhibition (reported as % activation of signal)": "-3.9%"}
{"smiles": "Cc1cc(O)c(C(=O)/C=C/c2c(F)c(F)c(F)c(F)c2F)c(=O)o1", "inhibition (reported as % activation of signal)": "59.4% (active)"}
{"smiles": "Cc1ccc(Cc2cncc(O)c2)cc1S(=O)(=O)O", "inhibition (reported as % activation of signal)": "50.3% (active)"}
{"smiles": "O=C(NCCc1ccc(F)cc1)c1ccc(S(=O)(=O)N2CCCCC2)cc1", "inhibition (reported as % activation of signal)": "-2.12%"}
{"smiles": "COc1ccc(/C=C/C(=O)c2c(O)cc(OC)cc2OC)cc1", "inhibition (reported as % activation of signal)": "-2.91%"}
{"smiles": "Cc1ccccc1-n1cc(CNC(=O)C2CCC(=O)N(C3CC3)C2)cn1", "note": "(configuration not stated)", "inhibition (reported as % activation of signal)": "0.34%"}
{"smiles": "CC(C)(C)c1ccc(S(=O)(=O)N2CCN(C(=O)c3ccc4c(c3)C(=O)N(Cc3ccncc3)C4=O)CC2)cc1", "inhibition (reported as % activation of signal)": "-1.88%"}
{"smiles": "COc1cccc(CC2(CO)CCCN(Cc3ccc(OC(F)F)cc3)C2)c1", "note": "(configuration not stated)", "inhibition (reported as % activation of signal)": "1.47%"}
{"smiles": "Cc1ccc(C)n1-c1ccncc1", "inhibition (reported as % activation of signal)": "-0.41%"}
{"smiles": "Cc1ccc(NS(=O)(=O)c2c(C)[nH]c(C)c2C(=O)N2CCCCC2)c(C)c1", "inhibition (reported as % activation of signal)": "12.2%"}
{"smiles": "Cc1ccc(/C=C/C(=O)Nc2ccc([N+](=O)[O-])c(NC(=O)/C=C/c3ccc(C)o3)c2)o1", "inhibition (reported as % activation of signal)": "86.1% (active)"}
{"smiles": "Cc1cc2c(cc1C)N1C(=O)c3cc4ccccc4cc3NC(=O)C1C(=O)N2", "note": "(configuration not stated)", "inhibition (reported as % activation of signal)": "40.5%"}
{"smiles": "CCN(CC)S(=O)(=O)c1ccc(NC(=O)c2cccnc2Cl)c(NC(=O)c2cccnc2Cl)c1", "inhibition (reported as % activation of signal)": "-0.07%"}
{"smiles": "CCCc1cc(=O)[nH]c(SCC(=O)Nc2sc3c(c2C#N)CCCC3)n1", "inhibition (reported as % activation of signal)": "-0.63%"}
{"smiles": "COc1cc(C(C)=O)ccc1OC(C)C(=O)Nc1ccc(S(=O)(=O)N2CCCC2)cc1", "note": "(configuration not stated)", "inhibition (reported as % activation of signal)": "-3.33%"}
{"smiles": "C=C(C)C(=O)Nc1cccc(C2=NOC3(C2)C[C@H](C(N)=O)N(C(=O)C(c2ccccc2)c2ccccc2)C3)c1", "note": "(some centres not stated)", "inhibition (reported as % activation of signal)": "98.1% (active)"}
{"smiles": "O=C(CN1CCCSc2ccccc21)N1CCN(S(=O)(=O)c2cccc(F)c2)CC1", "inhibition (reported as % activation of signal)": "89.2% (active)"}
{"smiles": "CC(CCc1ccc(O)cc1)NCc1ccc(Cl)cc1Cl", "note": "(configuration not stated)", "inhibition (reported as % activation of signal)": "1.55%"}
{"smiles": "COc1ccc(Cn2cccc(NC(=O)Nc3ccc(C#N)cc3)c2=O)cc1", "inhibition (reported as % activation of signal)": "3.12%"}
{"smiles": "Cc1cccc(-c2cnc(C(O)c3cc(C)cc(C)c3)[nH]2)c1", "note": "(configuration not stated)", "inhibition (reported as % activation of signal)": "4.05%"}
{"smiles": "COc1cc(F)ccc1-c1cc(C(=O)NCC2CCCCC2)[nH]n1", "inhibition (reported as % activation of signal)": "-0.63%"}
{"smiles": "CC(C)c1cc(C(=O)N/N=C/c2ccoc2)c(O)c(C(C)C)c1", "inhibition (reported as % activation of signal)": "13.8%"}
{"smiles": "COc1cccc(NC(=O)c2ccc3c(SCC(=O)O)c4c(nc3c2)CCCC4)c1", "inhibition (reported as % activation of signal)": "9.48%"}
{"smiles": "CC(=O)Nc1ccc(NC(=O)CCCNC(=O)c2ccc(Cl)cc2)cc1", "inhibition (reported as % activation of signal)": "-1.09%"}
{"smiles": "COC(=O)c1ccccc1NC(=O)C1(S(=O)(=O)c2ccc(Cl)cc2)CC1", "inhibition (reported as % activation of signal)": "-0.08%"}
{"smiles": "Cn1c(=O)c2[nH]c(NCC3CCCO3)nc2n(-c2ccccc2)c1=O", "note": "(configuration not stated)", "inhibition (reported as % activation of signal)": "3.06%"}
{"smiles": "O=C(NCc1ccco1)C1CCCN(S(=O)(=O)c2cnc[nH]2)C1", "note": "(configuration not stated)", "inhibition (reported as % activation of signal)": "-1.66%"}
{"smiles": "O=S(=O)(Nc1ccc2[nH]ncc2c1)c1ccccc1Cl", "inhibition (reported as % activation of signal)": "-2.94%"}
{"smiles": "COc1ccc(OC)c(NC(=O)c2cc(-c3cc(F)ccc3OCC3CCCO3)n[nH]2)c1", "note": "(configuration not stated)", "inhibition (reported as % activation of signal)": "105% (active)"}
{"smiles": "COc1ccc(CCNC(=O)CC2SC(=Nc3cc(C)cc(C)c3)NC2=O)cc1OC", "note": "(configuration not stated)", "inhibition (reported as % activation of signal)": "1.89%"}
{"smiles": "CC(C)(C(=O)N1CCC1(C)C(=O)NS(=O)(=O)c1ccc(Br)cc1)c1ccccc1", "note": "(configuration not stated)", "inhibition (reported as % activation of signal)": "1.25%"}
{"smiles": "CN(C)/C=C(/C(=O)c1ccc(Cl)cc1)S(=O)(=O)c1ccccc1", "inhibition (reported as % activation of signal)": "70% (active)"}
{"smiles": "O=C(c1ccccc1Cl)N(Cc1ccccc1F)N1C(=O)CCCC1=O", "inhibition (reported as % activation of signal)": "1.73%"}
{"smiles": "CCCCN(C=O)c1c(CC)nc2c(OCCC3CCCCC3)cccn12", "inhibition (reported as % activation of signal)": "-6.04%"}
{"smiles": "COc1cccc2cc(C(C)N(CCCN3CCOCC3)C(=O)Nc3ccc(Cl)cc3)oc12", "note": "(configuration not stated)", "inhibition (reported as % activation of signal)": "0.19%"}
{"smiles": "COc1ccc(NC(=O)C2C3C=CC(C3)C2C(=O)NCc2ccccn2)c(OC)c1", "note": "(configuration not stated)", "inhibition (reported as % activation of signal)": "1.26%"}
